Reference: PubChem BioAssay (NCATS)
Results filed as inconclusive are left out. Values without a mark were called inactive. The source made the active and inactive calls. The call rests on the fitted dose curve; in most records, active means well fitted inhibition curve with a large enough effect; inconclusive means small, poorly fitted or top-dose-only effect; inactive means flat fitted curve, though single readings scatter.

assay: qHTS to identify inhibitors of the type 1 interferon - major histocompatibility complex class I in skeletal muscle: primary screen against the NCATS Pharmaceutical Collection (AID 1347407); conditions: human skeletal muscle cells, IFN-b-induced MHC-I HiBiT luminescence, 24 h; series mostly up to 45.9 µM; activity change, negative = inhibition: at the top concentration
Summary of the method: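 Luminescence from HiBiT-tagged endogenous HLA-B*08:01 served as the read-out of IFN-beta-induced MHC class I in CRISPR-engineered C25cl48 myoblasts. Cells received 4 ng/ml IFN-beta plus compound (high final 46 uM, […]) for 24 h.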
On the % scale 0 is the no-effect control and ±100 the full control effect; potency means the concentration at half of the fitted maximal effect.

| Compound | activity change, negative = inhibition | Potency |
| --- | --- | --- |
| ClCCN1CCCC1 | -1.86% | – |
| C[C@]12CC[C@@H]3c4ccc(OC(=O)N(CCCl)CCCl)cc4CC[C@H]3[C@@H]1CC[C@@H]2O | -2.84% | – |
| CCN(CC)C(=O)[C@@H]1C=C2c3cccc4[nH]cc(c34)C[C@H]2N(C)C1 | -17.7% [at 154 µM] | – |
| COc1ccc2c3c1O[C@H]1[C@H](O)CC[C@H]4[C@@H](C2)N(C)CC[C@@]341 | -11.5% [at 92.2 µM] | – |
| COc1cc(CC(C)N)cc(OC)c1OC (stereo not drawn) | 0.648% [at 92.2 µM] | – |
| c1ccc(N2CCNCC2)cc1 | 4.82% | – |
| C[C@@H]1CC2=CC(=O)CC[C@@H]2[C@H]2CC[C@@]3(C)[C@@H](CC[C@]3(C)O)[C@@H]21 | -3.44% | – |
| [N-]=[N+]=CC(=O)OC[C@H](N)C(=O)O | 2.09% | – |
| CNCC(=O)c1ccc(O)c(O)c1 | -9.3% | – |
| CNC(C)(C)Cc1ccccc1 | 0.984% | – |
| O=C1c2ccccc2C(=O)C1C(=O)C(c1ccccc1)c1ccccc1 | -23.8% | – |
| Nc1nc(N)nc(NC2CC2)n1 | -2.42% | – |
| CC(Cc1ccccc1)NCCn1cnc2c1c(=O)n(C)c(=O)n2C (stereo not drawn) | 0.684% [at 92.2 µM] | – |
| COC(=O)C(Cl)C(=O)OC | 11.6% | – |
| CC(C)NC(C)C | 10.3% | – |
| COC(=O)[C@@H](N)CCCN/C(N)=N/[N+](=O)[O-] | -0.862% | – |
| CC(C)=CC1C(C(=O)OCN2C(=O)C3=C(CCCC3)C2=O)C1(C)C (stereo not drawn) | 0.98% | – |
| C[C@]12CC[C@H]3[C@@H](CC[C@@]45O[C@H]4C(O)=C(C#N)C[C@]35C)[C@H]1CC[C@H]2O | – | 11.8 µM (active) |
| NNc1ccccc1 | 12.6% | – |

| Compound | activity change, negative = inhibition | Potency |
| --- | --- | --- |
| CC(C)(C)NCC(O)c1cc(Cl)c(N)c(C(F)(F)F)c1 (stereo not drawn) | 1.84% | – |
| COc1cccc([C@@]2(O)CCCC[C@@H]2CN(C)C)c1 | -6.17% | – |
| CC(C(=O)c1ccccc1)N(C)C (stereo not drawn) | -3.62% | – |
| c1ccc(CN2CCNCC2)cc1 | 6% [at 154 µM] | – |
| CCOC(=O)CC(SP(=S)(OC)OC)C(=O)OCC (stereo not drawn) | – | inactive |
| CC(Cc1ccccc1)N(C)Cc1ccco1 (stereo not drawn) | 0.994% | – |
| O=C1OC(CCN2CCCCC2)OC1(c1ccccc1)c1ccccc1 (stereo not drawn) | -2.49% | – |
| C[C@H](N)C(=O)c1ccccc1 | 6.21% [at 154 µM] | – |
| O=[N+]([O-])O[C@H]1CO[C@H]2[C@@H]1OC[C@H]2O[N+](=O)[O-] | -2.62% | – |
| CCCCCCCCCC(=O)O[C@H]1CC[C@H]2[C@@H]3CCC4=CC(=O)CC[C@@H]4[C@H]3CC[C@]12C | -7.79% | – |
| CCCN(CCC)C(=O)Cc1c(-c2ccc(Cl)cc2)nc2ccc(Cl)cn12 | -15.6% | – |
| C=CCN1C[C@H](C)N([C@H](c2ccc(C(=O)N(CC)CC)cc2)c2cccc(OC)c2)C[C@H]1C | -7.79% | – |
| Nc1ccccc1C(=O)O | 6.95% | – |
| Oc1ccc(Cl)cc1 | -1.07% | – |
| CCN[C@@H](C)Cc1ccccc1 | -3.37% [at 92.2 µM] | – |
| CC(=O)OCC1=C(C(=O)O)N2C(=O)[C@@H](N)[C@H]2SC1 | -0.859% [at 19 µM] | – |
| CCc1cc2c(s1)-n1c(C)nnc1CN=C2c1ccccc1Cl | -11.4% | – |
| CCC(CC)(CNC(=O)CCCO)c1cccc(OC)c1 | 6.45% | – |
| C#CC(O)(C=CCl)CC (stereo not drawn) | -1.27% | – |
